From PubChem BioAssay (EPA / NIEHS)
Several values for one entry are separate records, joined by “and”; a condition that tells them apart may be missing. Equal entries are not always repeated. Activity calls are given as the source filed them. The calls were made as follows: active = hit-call score of the fitted dose curve at least 0.9, where 1 is the maximum; inactive = score below 0.9.

Each compound was assayed on Interferon-gamma inducible Protein 10 (IP10), CXCL10 (gene 3627) (assay: BSK_hDFCGF_IP10: BioMAP Diversity Plus: hDFCGF Assay for Interferon-gamma inducible Protein 10 (IP10) Biomarker Activity (AID 2283053)). Conditions: primary human foreskin fibroblasts; actives raise or lower the signal.
Description: BSK_hDFCGF is a cell-based, multiplexed-readout assay that uses foreskin fibroblast, a human skin primary cell, with measurements taken at 24 hours after chemical dosing in a 96-well plate.BSK_hDFCGF_IP10 is an assay component measured in the BSK_hDFCGF assay. It measures IP-10 antibody related to regulation of gene expression using ELISA technology.Data from the assay component BSK_hDFCGF_IP10 was analyzed into 1 assay endpoint. This assay endpoint, BSK_hDFCGF_IP10, was analyzed with bidirectional fitting relative to DMSO as the negative control and baseline of activity. Using a type of binding reporter, gain or loss-of-signal activity can be used to understand changes in the signaling as they relate to the gene CXCL10. Furthermore, this assay endpoint can be referred to as a primary readout, because this assay has produced multiple assay endpoints where this one serves a signaling function. To generalize the intended target to other relatable targets, this assay endpoint is annotated to the cytokine intended target family, where the subfamily is chemotactic factor.
The levels of cell surface (or secreted, indicated by the prefix "s") biomarker endpoints were measured by ELISA. Overt cytotoxicity to cells in confluent adherent cultures (all systems other than the BT system) was assessed by measuring total protein levels using sulforhodamine B (SRB) staining in parallel cultures at the time of biomarker measurements, indicated as SRB endpoints. For proliferation assays for adherent cell types, individual cell types are cultured at sub-confluence and relative cell numbers quantified by SRB staining at time points optimized for each system (48 h: 3C and CASM3C systems; 72 h: BT and HDF3CGF systems; 96 h: SAg system). SRB was performed by staining cells with 0.1% SRB after fixation with 10% TCA and reading wells at 560 nm.Viability and proliferation of PBMC (T cells) was quantified by Alamar Blue reduction for the SAg and BT systems. For PBMC viability (referred to as PBMC Cytotoxicity within the assay endpoint names), cells were plated (75,000/well in a 96-well plate) and then chemical samples added for 1 h before addition of activators, SEB and TSST-1 (20 ng/mL final concentration each). Cells were incubated for 90 h. Then, Alamar Blue (20 uL/well) (Invitrogen, Cat DAL1100) was added for 6 h, and the plates were read with a fluorescence microplate reader at 546/580 nm (excitation/emission). For PBMC proliferation, cells were plated and activated as above but incubated for only 16 h prior to addition of Alamar Blue. Plates were read after 6 h.
`C[C@]12CC[C@@H]3c4ccc(O)cc4CC[C@H]3[C@@H]1C[C@@H](O)[C@@H]2O` was tested, and the outcome was “inactive”.
In the case of `CS(=O)(=O)c1ccc([C@@H](CC2CCCC2)C(=O)Nc2cnccn2)cc1Cl`, the outcome is reported as “inactive”.
In the case of `Cc1cccc2c1ccc1ccccc12`, the outcome is reported as “inactive”.
With `O=S(=O)(O)C(F)(F)C(F)(F)C(F)(F)C(F)(F)C(F)(F)C(F)(F)C(F)(F)C(F)(F)C(F)(F)C(F)(F)F` the outcome was “inactive”.
With `CCCCC(CC)C(=O)OCCOCCOCCOCCOC(=O)C(CC)CCCC` (stereo not given) the outcome was “inactive”.
`CCCCCCCCCCCCCCCCCC[N+](C)(C)Cc1ccccc1` was tested, and the AC50 was 0.795 µM (active).
In the case of `C=CC(C)(CCC=C(C)C)OC(C)=O` (stereo not given), the outcome is reported as “inactive”.
For `CCCCC=O`, the outcome was “inactive”.
With `O=C1NS(=O)(=O)c2ccccc21` the outcome was “inactive”.
With `O=C(O)CCC(F)(F)C(F)(F)C(F)(F)C(F)(F)C(F)(F)C(F)(F)F` the outcome was “inactive”.
With `CN(C)c1ccc(C(=C2C=CC(=[N+](C)C)C=C2)c2ccccc2)cc1` the AC50 was 0.0138 µM (active).
`CCCCCCCCCCCCCCC` was tested, and the outcome was “inactive”.
In the case of `CC(C)(C)c1ccc(O)c(O)c1`, the AC50 is reported as 32.3 µM (active).
For `CCC(C)c1ccccc1O` (stereo not given), the outcome was “inactive”.
In the case of `COC1=CC(=O)C[C@@H](C)[C@]12Oc1c(Cl)c(OC)cc(OC)c1C2=O`, the outcome is reported as “inactive”.
`O=C(CC(=O)C(F)(F)C(F)(F)C(F)(F)F)c1cccs1` was tested, and the outcome was “inactive”.
With `OCCN1CN(CCO)CN(CCO)C1` the AC50 was 20 µM (active).
With `O=C(O)C(F)(F)OC(F)(F)C(F)(F)OC(F)(F)C(F)(F)OC(F)(F)C(F)(F)C(F)(F)C(F)(F)F` the AC50 was 10.1 µM (active) and 9.36 µM (active).
`CN(CCO)S(=O)(=O)C(F)(F)C(F)(F)C(F)(F)C(F)(F)C(F)(F)C(F)(F)C(F)(F)C(F)(F)F` was tested, and the outcome was “inactive”.
For `CCCCC(CC)C(=O)O` (stereo not given), the outcome was “inactive”.
For `O=C(NCc1ncc(C(F)(F)F)cc1Cl)c1c(Cl)cccc1Cl`, the outcome was “inactive”.
With `CCOC(=O)CN[C@@H](C(=O)N1CC[C@H]1C(=O)NCc1ccc(/C(N)=N/O)cc1)C1CCCCC1` the outcome was “inactive”.
For `Clc1ccc(Nc2nnc(Cc3ccncc3)c3ccccc23)cc1`, the outcome was “inactive”.
In the case of `O=C1OC2(c3ccccc31)c1cc(I)c(O)c(I)c1Oc1c2cc(I)c(O)c1I`, the AC50 is reported as 16 µM (active).
For `CC1=NN(c2ccccc2)C(=O)C1`, the outcome was “inactive”.
With `Oc1ccc(Cc2ccccc2O)cc1` the outcome was “inactive”.
With `CCCCCc1ccc(O)cc1` the AC50 was 33.2 µM (active).
`CC[N+](CC)(CC)Cc1ccccc1` was tested, and the outcome was “inactive”.
`Cc1ccc(C(=O)c2ccccc2)cc1` was tested, and the AC50 was 33.1 µM (active).
`O=C1c2ccc(O)c(O)c2C(=O)c2c(O)ccc(O)c21` was tested, and the outcome was “inactive”.
`COc1cc(OC)nc(NC(=O)NS(=O)(=O)Nc2ccccc2C(=O)N(C)C)n1` was tested, and the outcome was “inactive”.
For `O=C(c1ccccc1)c1ccccc1`, the outcome was “inactive”.
In the case of `N=C(N)c1ccc(OCCCCCOc2ccc(C(=N)N)cc2)cc1`, the AC50 is reported as 17.5 µM (active).
In the case of `NC(=NCCCCCCN=C(N)/N=C(\N)Nc1ccc(Cl)cc1)/N=C(\N)Nc1ccc(Cl)cc1`, the AC50 is reported as 8.17 µM (active).
For `CCCCCCCCCCCC`, the AC50 was 8.64 µM (active) and 6.71 µM (active).
For `O=C(O)CCC(F)(F)C(F)(F)C(F)(F)C(F)(F)C(F)(F)F`, the outcome was “inactive”.
`OCC(CO)(CBr)CBr` was tested, and the outcome was “inactive”.
For `O=C(NO)c1ccccc1`, the outcome was “inactive”.
With `COCN(COC)c1nc(N(COC)COC)nc(N(COC)COC)n1` the outcome was “inactive”.
In the case of `C=CC(=O)OCCC(F)(F)C(F)(F)C(F)(F)C(F)(F)C(F)(F)C(F)(F)C(F)(F)C(F)(F)F`, the outcome is reported as “inactive”.
